Measured values published in PubChem BioAssay (NCATS).
Where “and” joins values, the source holds several entries; their conditions need not be identical. Identical values can stand only once. Inconclusive results are not listed. Calls of active or inactive are those of the source. The call rests on the fitted dose curve; in most records, active means well fitted inhibition curve with a large enough effect; inconclusive means small, poorly fitted or top-dose-only effect; inactive means flat fitted curve, though single readings scatter.

What was measured:
CRL-7250 = normal cell line; assay: Cytotoxic Profiling of Annotated Libraries Using Quantitative High-Throughput Screening (AID 1296008); conditions: Five cell lines viability, CellTiter-Glo ATP luminescence, 48-72 h; max response: stronger effect = lower value; further: potency means the concentration at half of the fitted maximal effect; on max response: on the % scale 0 is the no-effect control and ±100 the full control effect
Method in brief: (§1)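 Compounds were pin-transferred onto cells and incubated 48 or 72 hr at 37 degree Celsius, 95% humidity. CellTiter-Glo was added, plates sat 10 min at room temperature, then ATP-coupled luminescence was imaged as the viability read-out.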

HEK293 = assay: as above; conditions: Five cell lines viability, CellTiter-Glo ATP luminescence, 48-72 h; max response: stronger effect = lower value
Method in brief: as §1

HaCat [1] = assay: as above; conditions: Five cell lines viability, CellTiter-Glo ATP luminescence, 48-72 h; max response: stronger effect = lower value
Method in brief: as §1

KB-3-1 = assay: as above; conditions: Five cell lines viability, CellTiter-Glo ATP luminescence, 48-72 h; max response: stronger effect = lower value
Method in brief: as §1

NIH3T3 = assay: as above; conditions: Five cell lines viability, CellTiter-Glo ATP luminescence, 48-72 h; max response: stronger effect = lower value
Method in brief: as §1

HACAT [2] = assay: qHTS assay to identify novel small-molecules to repurpose for Merkel cell carcinoma treatment (AID 1296009); conditions: MCC and control cell lines, CellTiter-Glo viability, 72 h
Method in brief: (§2)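 Luminescence from CellTiter-Glo, read 10 min after addition at room temperature, reported viability following a 72 hr, 37 degree celsius treatment with NPC or MIPE compounds in titration; values normalized to plate controls.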

HEK293T = assay: as above; conditions: MCC and control cell lines, CellTiter-Glo viability, 72 h; series mostly up to 44.8 µM
Method in brief: as §2

[3] = at 44.8 µM (top of the series) unless noted
Further: nearly all actives have a fitted effect of over 60% in size.

CCN[C@@H]1C[C@H](N)[C@@H](O[C@H]2OC(CN)=CC[C@H]2N)[C@H](O)[C@H]1O[C@H]1OC[C@](C)(O)[C@H](NC)[C@H]1O
inactive: max response (CRL-7250) -13% | outcome (CRL-7250) | max response (HEK293) -0.314% | outcome (HaCat [1]) | max response (KB-3-1) 9.12% | outcome (KB-3-1) | max response (NIH3T3) -0.755% and 2.29% | outcome (HACAT [2]; [3])

O=C(C1CC1)N1CC[C@@H](Cc2n[nH]c(=O)n2-c2ccc(-c3ccc4occc4c3)cc2)C1
inactive: max response (CRL-7250) -4.78% and -21.6% | outcome (HEK293) | max response (HaCat [1]) -2.96% | outcome (HaCat [1]) | outcome (KB-3-1) | max response (NIH3T3) -10.7% | outcome (HACAT [2]; [3]) inactive [at 17.4 µM] | Potency (HEK293T)

CN(C)C/C=C/C(=O)Nc1ccc(C(=O)Nc2cccc(Nc3ncc(Cl)c(-c4c[nH]c5ccccc45)n3)c2)cc1
active: Potency (CRL-7250) 164 nM and 263 nM | Potency (HEK293) 186 nM | Potency (HaCat [1]) 1.84 µM and 1.05 µM | Potency (KB-3-1) 184 nM | Potency (NIH3T3) 1.16 µM and 2.09 µM

N[C@H]1C[C@H]1c1ccc(-c2cccc(O)c2)cc1
inactive: max response (CRL-7250) 0.175% and -10.6% | max response (HEK293) -29.8% and -17.5% | max response (HaCat [1]) -1.19% | outcome (HaCat [1]) | outcome (KB-3-1) | max response (NIH3T3) -6.35% | outcome (NIH3T3) | outcome (HACAT [2]; [3])

O=C(Nc1cccnn1)N1CCC(=Cc2cccc(Oc3ccc(C(F)(F)F)cn3)c2)CC1
inactive: max response (CRL-7250) -4.32% | max response (HaCat [1]) -13.4% | outcome (HaCat [1]) | max response (NIH3T3) -5.09% and -8.67% | outcome (HACAT [2]; [3])
active: Potency (HEK293) 8.2 µM and 13.2 µM

COc1cc(N2CCC(N(C)C)CC2)ccc1Nc1ncc(Cl)c(Nc2ccccc2P(C)(C)=O)n1
active: Potency (CRL-7250) 2.91 µM and 1.48 µM | Potency (HEK293) 5.17 µM and 1.86 µM | Potency (HaCat [1]) 1.84 µM and 2.34 µM | Potency (KB-3-1) 4110 nM | Potency (NIH3T3) 2.06 µM

NS(=O)(=O)OC[C@@H]1C[C@@H](n2ccc3c(N[C@H]4CCc5ccccc54)ncnc32)C[C@@H]1O
active: Potency (CRL-7250) 1.3 µM and 651 nM | Potency (HEK293) 291 nM and 366 nM | Potency (HaCat [1]) 5.17 µM

CC(C)(O)/C=C1/C(=O)C(C)(C)C(=O)C(C)(C)C1(O)O[C@@H]1O[C@H](COC(=O)c2cc(O)c(O)c(O)c2)[C@@H](O)[C@H](O)[C@H]1O (some centres not stated)
inactive: max response (CRL-7250) -11.2% | outcome (HEK293) | outcome (HaCat [1]) | outcome (KB-3-1) | max response (NIH3T3) 4.71% | outcome (HACAT [2]; [3]) inactive [at 17.4 µM] | Potency (HEK293T)

COC(=O)C1C(CC(C)=O)C=CC(O)C12Oc1cc(C)cc(O)c1C2=O (configuration not stated)
inactive: max response (CRL-7250) -4.03% | outcome (HEK293) | outcome (HaCat [1]) | max response (KB-3-1) 4.45% | max response (NIH3T3) 3.58% | outcome (HACAT [2]; [3]) | Potency (HEK293T)

C[C@]12CCC[C@](C)(C(=O)O)C1CCC13C=C(CO)C(CCC12)C3 (some centres not stated)
inactive: max response (CRL-7250) -11% | outcome (HEK293) | outcome (HaCat [1]) | max response (KB-3-1) 2.91% | outcome (NIH3T3) | outcome (HACAT [2]; [3]) | Potency (HEK293T)

OC[C@H]1O[C@@H](OC(CCCCc2ccc(O)cc2)CCc2ccc(O)cc2)[C@H](O[C@@H]2OC[C@](O)(CO)[C@H]2O)[C@@H](O)[C@@H]1O (some centres not stated)
inactive: max response (CRL-7250) 3.53% | outcome (HEK293) | outcome (HaCat [1]) | outcome (KB-3-1) | max response (NIH3T3) 2.54% | outcome (HACAT [2]; [3]) inactive [at 17.4 µM] | Potency (HEK293T)

COc1cc(/C=C/C(=O)OC[C@H]2O[C@H](O[C@]3(CO)O[C@H](CO)[C@@H](O)[C@@H]3O)[C@H](O)[C@@H](O)[C@@H]2O)cc(OC)c1O
inactive: max response (CRL-7250) 0.115% | outcome (HEK293) | outcome (HaCat [1]) | max response (KB-3-1) -1.09% | max response (NIH3T3) -20.7% | outcome (HACAT [2]; [3]) inactive [at 17.4 µM] | Potency (HEK293T)

C[C@@H]1CC[C@]2(C(=O)O)CC[C@]3(C)C(=CCC4[C@]5(C)C(CC[C@]43C)C(C)(C)[C@@H](O)[C@H](O)[C@@H]5O)C2[C@]1(C)O (some centres not stated)
inactive: max response (CRL-7250) -2.7% | outcome (HEK293) | outcome (HaCat [1]) | outcome (KB-3-1) | max response (NIH3T3) -3.49% | outcome (HACAT [2]; [3]) inactive [at 17.4 µM] | Potency (HEK293T)

CCOC(=O)[C@H](CCc1ccccc1)CC1(C(=O)N[C@H]2CCc3ccccc3N(CC(=O)O)C2=O)CCCC1
inactive: max response (CRL-7250) -3.46% | outcome (HEK293) | outcome (HaCat [1]) | max response (KB-3-1) -2.38% | max response (NIH3T3) 3.76% | outcome (HACAT [2]; [3]) | Potency (HEK293T)

CO[C@@H]1COCC[C@@H]1N[C@@H]1CC[C@@](C(=O)N2CCc3ncc(C(F)(F)F)cc3C2)(C(C)C)C1
inactive: outcome (CRL-7250) | outcome (HEK293) | outcome (HaCat [1]) | outcome (KB-3-1) | max response (NIH3T3) -6.53% | outcome (HACAT [2]; at 17.4 µM (top of the series)) | outcome (HACAT [2]; at 44.8 µM (top of the series)) | Potency (HEK293T)

O=C1[C@H](O[C@@H]2O[C@H](CO)[C@@H](O)[C@H](O)[C@H]2O)Oc2ccccc2N1O
inactive: max response (CRL-7250) 1.51% | outcome (HEK293) | outcome (HaCat [1]) | max response (KB-3-1) 3.12% | max response (NIH3T3) 0.0797% | outcome (HACAT [2]; [3]) | Potency (HEK293T)
